Data reported in ChEMBL document CHEMBL2218924, “A broad activity screen in support of a chemogenomic map for kinase signalling research and drug discovery” (Biochem J, 2013).

Tests used:
[1] = molecular target: Tyrosine-protein kinase SYK (Homo sapiens) (UniProt P43405); conditions: at 10 µM
[2] = molecular target: T1, Mitogen-activated protein kinase kinase kinase 7 (Homo sapiens) (UniProt O43318); conditions: at 1 µM
T1 sequence (whole entry): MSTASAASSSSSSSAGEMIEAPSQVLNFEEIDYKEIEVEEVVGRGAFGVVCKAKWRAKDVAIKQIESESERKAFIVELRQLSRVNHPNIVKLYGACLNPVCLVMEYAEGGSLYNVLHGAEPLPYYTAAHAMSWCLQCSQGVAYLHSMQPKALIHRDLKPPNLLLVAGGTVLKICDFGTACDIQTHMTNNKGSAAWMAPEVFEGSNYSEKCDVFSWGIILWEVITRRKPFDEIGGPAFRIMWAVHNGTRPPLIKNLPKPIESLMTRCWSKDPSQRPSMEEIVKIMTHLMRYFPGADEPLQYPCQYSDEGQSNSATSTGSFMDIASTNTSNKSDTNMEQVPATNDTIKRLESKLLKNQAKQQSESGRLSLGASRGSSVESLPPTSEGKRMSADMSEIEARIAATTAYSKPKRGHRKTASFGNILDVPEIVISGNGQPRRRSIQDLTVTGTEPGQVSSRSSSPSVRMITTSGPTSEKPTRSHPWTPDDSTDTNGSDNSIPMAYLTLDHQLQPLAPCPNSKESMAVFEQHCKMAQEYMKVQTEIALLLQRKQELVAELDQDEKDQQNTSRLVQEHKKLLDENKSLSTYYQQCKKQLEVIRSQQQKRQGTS

[3] = molecular target: T1, Mitogen-activated protein kinase kinase kinase 7 (Homo sapiens); conditions: at 10 µM
[4] = molecular target: T2, Serine/threonine-protein kinase TAO1 (Homo sapiens) (UniProt Q7L7X3); conditions: at 10 µM
T2 sequence (whole entry): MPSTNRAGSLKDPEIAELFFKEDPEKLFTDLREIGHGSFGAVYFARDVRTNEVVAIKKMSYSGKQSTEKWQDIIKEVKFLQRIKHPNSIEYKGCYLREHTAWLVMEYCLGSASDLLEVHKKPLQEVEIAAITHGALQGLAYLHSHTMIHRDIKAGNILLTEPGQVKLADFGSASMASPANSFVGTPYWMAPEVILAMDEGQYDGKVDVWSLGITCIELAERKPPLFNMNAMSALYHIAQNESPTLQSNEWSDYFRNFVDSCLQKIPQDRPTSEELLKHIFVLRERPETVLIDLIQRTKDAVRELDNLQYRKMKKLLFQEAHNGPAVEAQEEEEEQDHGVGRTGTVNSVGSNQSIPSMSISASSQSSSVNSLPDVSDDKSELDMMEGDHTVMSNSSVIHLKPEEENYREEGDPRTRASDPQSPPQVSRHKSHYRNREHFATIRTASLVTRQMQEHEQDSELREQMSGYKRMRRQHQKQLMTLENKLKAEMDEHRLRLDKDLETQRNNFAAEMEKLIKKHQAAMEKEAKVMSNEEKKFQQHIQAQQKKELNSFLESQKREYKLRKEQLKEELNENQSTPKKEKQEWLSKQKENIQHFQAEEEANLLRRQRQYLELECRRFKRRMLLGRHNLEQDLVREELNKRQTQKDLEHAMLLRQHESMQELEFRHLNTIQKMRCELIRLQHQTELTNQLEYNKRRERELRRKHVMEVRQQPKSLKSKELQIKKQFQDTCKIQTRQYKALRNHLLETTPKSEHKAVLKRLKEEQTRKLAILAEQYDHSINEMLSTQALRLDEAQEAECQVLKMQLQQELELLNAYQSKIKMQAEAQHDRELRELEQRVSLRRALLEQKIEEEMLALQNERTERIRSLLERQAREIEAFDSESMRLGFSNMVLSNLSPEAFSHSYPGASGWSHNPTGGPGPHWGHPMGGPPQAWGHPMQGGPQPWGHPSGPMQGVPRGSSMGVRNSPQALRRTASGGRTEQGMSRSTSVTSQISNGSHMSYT

[5] = molecular target: T3, Serine/threonine-protein kinase TAO2 (Homo sapiens) (UniProt Q9UL54); conditions: at 10 µM
T3 sequence (whole entry): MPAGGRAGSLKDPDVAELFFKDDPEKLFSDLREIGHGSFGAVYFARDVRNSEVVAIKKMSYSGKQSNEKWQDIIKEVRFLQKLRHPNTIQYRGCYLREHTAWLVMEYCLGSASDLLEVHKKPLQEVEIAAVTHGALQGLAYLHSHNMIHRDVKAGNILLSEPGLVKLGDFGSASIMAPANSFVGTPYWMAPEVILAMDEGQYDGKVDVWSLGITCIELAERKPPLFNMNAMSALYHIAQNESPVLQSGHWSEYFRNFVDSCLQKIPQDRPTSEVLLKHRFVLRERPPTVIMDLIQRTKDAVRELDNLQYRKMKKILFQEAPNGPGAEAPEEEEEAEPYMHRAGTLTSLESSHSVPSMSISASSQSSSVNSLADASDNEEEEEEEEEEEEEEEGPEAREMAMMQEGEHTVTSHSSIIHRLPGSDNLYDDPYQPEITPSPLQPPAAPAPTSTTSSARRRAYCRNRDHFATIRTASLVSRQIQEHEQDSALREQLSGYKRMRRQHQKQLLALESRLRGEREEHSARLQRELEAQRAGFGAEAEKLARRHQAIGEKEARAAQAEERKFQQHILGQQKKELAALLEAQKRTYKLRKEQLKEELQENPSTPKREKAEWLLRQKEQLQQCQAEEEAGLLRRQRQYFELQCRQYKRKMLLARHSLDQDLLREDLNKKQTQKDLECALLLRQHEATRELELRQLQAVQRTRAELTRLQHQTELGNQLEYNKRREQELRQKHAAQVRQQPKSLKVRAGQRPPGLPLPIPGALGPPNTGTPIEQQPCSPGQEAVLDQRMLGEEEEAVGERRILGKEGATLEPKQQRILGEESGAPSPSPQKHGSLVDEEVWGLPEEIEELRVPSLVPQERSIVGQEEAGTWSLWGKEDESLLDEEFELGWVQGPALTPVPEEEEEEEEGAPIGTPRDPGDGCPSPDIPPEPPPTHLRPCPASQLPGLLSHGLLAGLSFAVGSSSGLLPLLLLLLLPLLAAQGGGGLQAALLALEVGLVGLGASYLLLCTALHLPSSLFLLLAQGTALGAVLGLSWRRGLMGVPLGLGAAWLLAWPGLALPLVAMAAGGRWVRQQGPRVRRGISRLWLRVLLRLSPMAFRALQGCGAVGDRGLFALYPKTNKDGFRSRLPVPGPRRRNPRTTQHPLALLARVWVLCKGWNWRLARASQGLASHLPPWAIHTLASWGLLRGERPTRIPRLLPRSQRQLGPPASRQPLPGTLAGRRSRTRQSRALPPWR

[6] = molecular target: T4, Serine/threonine-protein kinase TAO3 (Homo sapiens) (UniProt Q9H2K8); conditions: at 10 µM
T4 sequence (whole entry): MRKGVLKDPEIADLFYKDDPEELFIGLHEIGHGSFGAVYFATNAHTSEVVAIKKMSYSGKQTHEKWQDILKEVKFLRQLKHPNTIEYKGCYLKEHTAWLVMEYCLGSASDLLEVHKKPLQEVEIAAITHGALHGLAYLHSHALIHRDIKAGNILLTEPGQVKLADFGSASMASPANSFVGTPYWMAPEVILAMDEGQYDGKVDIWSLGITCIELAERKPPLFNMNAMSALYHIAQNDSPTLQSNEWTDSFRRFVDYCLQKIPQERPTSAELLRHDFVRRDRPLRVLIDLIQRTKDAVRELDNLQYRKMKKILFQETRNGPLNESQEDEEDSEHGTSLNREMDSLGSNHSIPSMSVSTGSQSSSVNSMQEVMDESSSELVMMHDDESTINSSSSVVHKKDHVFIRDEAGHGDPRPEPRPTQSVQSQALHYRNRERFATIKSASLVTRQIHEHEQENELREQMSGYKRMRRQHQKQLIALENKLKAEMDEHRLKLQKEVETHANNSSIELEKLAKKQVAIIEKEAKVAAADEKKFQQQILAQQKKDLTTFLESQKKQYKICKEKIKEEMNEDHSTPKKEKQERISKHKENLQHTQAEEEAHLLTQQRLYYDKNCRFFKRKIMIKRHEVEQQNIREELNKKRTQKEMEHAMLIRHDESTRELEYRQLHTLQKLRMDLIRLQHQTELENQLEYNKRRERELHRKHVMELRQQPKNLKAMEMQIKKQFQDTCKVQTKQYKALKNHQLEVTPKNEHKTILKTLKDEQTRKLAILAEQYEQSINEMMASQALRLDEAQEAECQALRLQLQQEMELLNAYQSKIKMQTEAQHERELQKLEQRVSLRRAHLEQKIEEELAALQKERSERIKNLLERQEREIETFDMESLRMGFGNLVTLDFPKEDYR

[7] = molecular target: T5, Serine/threonine-protein kinase TBK1 (Homo sapiens) (UniProt Q9UHD2); conditions: at 1 µM
T5 sequence (whole entry): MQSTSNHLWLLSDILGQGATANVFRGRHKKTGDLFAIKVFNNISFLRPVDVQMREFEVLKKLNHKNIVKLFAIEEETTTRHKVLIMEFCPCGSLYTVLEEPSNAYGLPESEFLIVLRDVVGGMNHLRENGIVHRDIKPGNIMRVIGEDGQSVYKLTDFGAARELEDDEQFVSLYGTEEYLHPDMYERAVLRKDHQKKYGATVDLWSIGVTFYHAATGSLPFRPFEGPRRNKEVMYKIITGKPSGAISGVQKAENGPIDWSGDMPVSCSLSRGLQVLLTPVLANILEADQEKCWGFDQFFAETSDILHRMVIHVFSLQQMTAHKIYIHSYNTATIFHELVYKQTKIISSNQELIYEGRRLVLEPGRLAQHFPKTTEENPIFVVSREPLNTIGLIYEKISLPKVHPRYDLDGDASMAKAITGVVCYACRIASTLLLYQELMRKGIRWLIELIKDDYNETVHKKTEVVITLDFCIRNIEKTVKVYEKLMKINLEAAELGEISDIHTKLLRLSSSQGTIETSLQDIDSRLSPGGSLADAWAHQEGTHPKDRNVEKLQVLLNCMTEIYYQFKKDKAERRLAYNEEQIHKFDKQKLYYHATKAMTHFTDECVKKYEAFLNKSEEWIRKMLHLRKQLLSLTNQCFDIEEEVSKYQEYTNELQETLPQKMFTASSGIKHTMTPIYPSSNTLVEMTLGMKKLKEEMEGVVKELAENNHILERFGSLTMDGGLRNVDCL

[8] = molecular target: T2, Serine/threonine-protein kinase TAO1 (Homo sapiens); conditions: at 1 µM
[9] = molecular target: T3, Serine/threonine-protein kinase TAO2 (Homo sapiens); conditions: at 1 µM
[10] = molecular target: T4, Serine/threonine-protein kinase TAO3 (Homo sapiens); conditions: at 1 µM

Row | SMILES | residual activity [1] | residual activity [2] | residual activity [3] | residual activity [4] | residual activity [5] | residual activity [6] | residual activity [7] | residual activity [8] | residual activity [9] | residual activity [10]
1 | Cc1cc(Nc2nc(-c3ccccc3)nc3ccccc23)n[nH]1 | 3% | 67% | 40% | 51% | 45% | 67% | 19% | – | – | –
2 | O=C(Nc1cccc(Nc2cc(Nc3cccc(C(F)(F)F)c3)ncn2)c1)C1CC1 | 105% | 95% | 95% | 73% | 80% | 96% | 89% | 100% | 94% | 100%
3 | CNc1cc2c(Nc3cccc(Br)c3)ncnc2cn1 | 90% | 91% | 90% | 81% | 75% | 90% | 79% | 100% | 110% | 95%
4 | Cc1cc2ncc(-c3ccccc3)nc2cc1C | 108% | 96% | 95% | 101% | 91% | 101% | 86% | 109% | 106% | 100%
5 | c1ccc(-c2n[nH]c3c2oc2ccccc23)cc1 | 82% | 88% | 100% | 72% | 78% | 73% | 67% | – | 98% | 95%
6 | Oc1c2ccccc2c2c3c(cccc13)N=N2 | – | 41% | 19% | 25% | 69% | 27% | 35% | 69% | 101% | 69%
7 | CCN(CC)CCCCN1c2ccccc2Oc2ccc(Cl)cc21 | 93% | 97% | 90% | 100% | 92% | 96% | 91% | 117% | 100% | 101%
